Data as given in PubChem BioAssay AID1851 (National Center for Advancing Translational Sciences (NCATS), 2009).
Among all 16,000 compounds or so, about 2,600 (16%) were called active. Inconclusive results (about 20%) are left out. The list is a sample of the results. Unmarked numbers belong to inactive results. The call rests on the fitted dose curve; in most records, active means well fitted curve in the direction sought with a large enough effect; inconclusive means small, poorly fitted or top-dose-only effect, or effect the other way; inactive means no such curve, though single readings can be large or run the other way.

molecular target: Cytochrome P450 2D6 (Homo sapiens) (UniProt P10635); test: Cytochrome panel assay with activity outcomes; conditions: recombinant CYP, pro-luciferin dealkylation, luminescence, p450-cyp2d6; series mostly up to 57.1 µM; activity, negative = inhibition: at the top concentration
Sequence (P10635 whole entry, looked up): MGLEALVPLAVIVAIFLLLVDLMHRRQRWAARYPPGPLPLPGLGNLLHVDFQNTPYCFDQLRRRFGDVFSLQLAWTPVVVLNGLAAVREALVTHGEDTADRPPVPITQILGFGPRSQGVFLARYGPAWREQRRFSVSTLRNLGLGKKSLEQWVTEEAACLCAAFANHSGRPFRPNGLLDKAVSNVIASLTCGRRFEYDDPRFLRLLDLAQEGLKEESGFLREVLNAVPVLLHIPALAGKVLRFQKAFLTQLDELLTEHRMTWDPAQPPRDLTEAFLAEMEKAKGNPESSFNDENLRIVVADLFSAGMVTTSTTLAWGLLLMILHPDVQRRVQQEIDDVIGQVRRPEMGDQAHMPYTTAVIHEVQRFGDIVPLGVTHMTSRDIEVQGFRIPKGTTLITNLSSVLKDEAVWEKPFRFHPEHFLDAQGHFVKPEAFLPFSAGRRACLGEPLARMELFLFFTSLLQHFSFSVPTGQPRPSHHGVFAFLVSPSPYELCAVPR
On the % scale 0 is the no-effect control and ±100 the full control effect.

SMILES	activity, negative = inhibition	AC50
CCn1c(CCNC(=O)c2ccccc2Cl)n[nH]c1=S	7.62%	
CCOc1ccccc1NC(=O)CSc1nnc(-c2cnccn2)n1C		12.6 µM (active)
O=C(Cn1c(C(F)(F)F)nc2ccccc21)c1ccc(F)cc1	-10.1%	
O=c1c(-c2cccs2)nc2cnc(Oc3ccccc3)nc2n1C1CC1	0.176%	
COc1ccc(N2CCN(C(=S)Nc3cc(C)ccc3C)CC2)cc1	-18.8%	
CN(C)CCCc1cc(C(=O)Nc2ccc(-c3ccncc3)cc2)ccc1O		5.01 µM (active)
CCC(=O)[C@@]1(C)[C@H](C)C[C@@H]2[C@@H]3CCC4=CC(=O)C=C[C@@]4(C)[C@H]3[C@H](O)C[C@]21C	3.11% [at 25.6 µM]	
Cc1cnc(NC(=O)CSc2ccc(Cl)cc2)s1		3.98 µM (active)
COCCn1c(=O)c(-c2cc(F)cc(F)c2)nc2cncnc21	-1.08%	
CCCCCc1nc2c(=O)[nH]c3ccccc3c2o1	-9.54%	
COc1cc(/C=N/NC(=O)c2ccncc2)ccc1OC(=O)c1ccc([N+](=O)[O-])cc1	-15.9%	
CCN(CCO)Cc1csc2cccc(Br)c12		15.8 µM (active)
Cc1cccc(N2CC(O)=C(c3nc4ccccc4n3C)C2=N)c1	-23.1%	
COc1ccc(C(O)c2nccn2Cc2ccccc2)cc1 (centres undefined)		10 µM (active)
Nc1ccc(C(=O)C[C@H](N)C(=O)O)cc1O	-0.576% [at 11.4 µM]	
COc1ccc(S(=O)(=O)Nc2cccc(Cl)c2)cc1OC	-24.4%	
Cc1ccccc1CN1CCN(CC(=O)NCCCN2CCN(c3ccc(F)cc3)CC2)C1=O		6.31 µM (active)
COc1cc(/C=C(/NC(=O)c2ccccc2)C(=O)Nc2ccccc2)c([N+](=O)[O-])cc1OC	-7.54%	
CO[C@@H]1/C=C\CC(=O)N[C@@H](C)C(=O)OC[C@@H](OC)[C@H](C)/C=C\CC(=O)OC[C@H]1C	10.8% [at 11.4 µM]	
Cc1ccc(C(=O)N/N=C/c2cc(C)n(-c3ccc(Br)cc3)c2C)cc1[N+](=O)[O-]	3.04%	

SMILES	activity, negative = inhibition	AC50
O=C(c1ccccc1)c1cc(F)c(N2CCOCC2)cc1Cl	-19.5%	
COc1cccc(Nc2ncc3nc(C)c(=O)n(C4CC4)c3n2)c1	5.12%	
CCOc1cc2[nH]c(=S)n(CCC(=O)N3CCc4ccccc4C3)c(=O)c2cc1OCC	41.2%	
Cc1nc(SCC(=O)Nc2ccc3c(c2)OCCO3)c2oc3ccccc3c2n1	-8.87%	
O=C(CSCc1cccc(Br)c1)N/N=C/c1ccc2c(c1)OCO2		2 µM (active)
Cc1ccc(-n2nnnc2Sc2nc([N+](=O)[O-])nn2C)cc1C	-18.4%	
COc1ccc(NC(=O)N2CC[C@@]3(CCCN(S(C)(=O)=O)C3)C2)cc1	20.3%	
COc1ccc(NC(=O)N2CCCC3(CCN(S(C)(=O)=O)CC3)C2)cc1	-0.845%	
Cc1ccc(NC(=O)CN2C(=O)N/C(=C/c3ccc(C)o3)C2=O)cc1	9.19%	
Cc1cc2nc(C3CCCN(C(=S)Nc4ccccc4)C3)[nH]c2cc1C (centres undefined)	-7.35%	
CC(=O)Nc1ccc(S(=O)(=O)N2CCC(N(C)CCC(C)C)CC2)cc1		8.91 µM (active)
N#C/C(=C\Nc1ccccn1)C(=O)C1CC1	5.79% [at 11.4 µM]	
O=C(CS(=O)c1cccc(C(F)(F)F)c1)Nc1ccccc1Cl (centres undefined)	-4.85%	
N#Cc1cccc(NC(=O)N2CC3(CCN(C(=O)c4cnccn4)CC3)C2)c1	-5.46%	
N[C@@H](Cn1cc(F)c(=O)[nH]c1=O)C(=O)O	9.04%	
Cc1ccc(NC(=O)CN(C)C(=O)CSc2n[nH]c(N)n2)cc1	-2.04%	
c1coc(CN2CCN(C(c3cccs3)c3nnnn3C3CCCC3)CC2)c1 (centres undefined)		1.26 µM (active)
CCCCC1CC(/C(C)=N/NC(N)=O)OC1=O (centres undefined)	3.14%	
NC(N)=NC[C@@H]1CCCCCCN1	5.74% [at 11.4 µM]	
NC(=O)c1nnn(Cc2cc(Cl)c(C(=O)c3ccc(Cl)cc3)c(Cl)c2)c1N	-20.8% [at 11.4 µM]	

SMILES	activity, negative = inhibition	AC50
Cc1nnc(NC(=O)c2cccc(NC(=O)C(C)C)c2)s1	-16.4%	
O=c1[nH]c2cc(Cl)ccc2c(O)c1-c1cccc(Oc2ccccc2)c1		6.31 µM (active)
Cc1ccc(NC(=O)CCC(=O)NNC(=O)c2cccs2)c(C)c1	-9.16%	
COc1ccc(OC)c(C2N(c3cc(C)on3)C(=O)C3CCCN32)c1 (centres undefined)	21.9%	
O=S(=O)(Nc1cccnc1Cl)c1ccc2c(c1)OCCO2	0.444%	
Cc1nc(NC(=O)c2ccco2)sc1-c1csc(Nc2ccc(Cl)cc2Cl)n1	-25.3%	
CN(C)c1ncc2nc(CCc3ccccc3)c(=O)n(CCC#N)c2n1		2.51 µM (active)
COc1ccc(C(=O)Nc2cc(OC)cc(OC)c2)cc1		7.08 µM (active)
CCCNC(=O)NS(=O)(=O)c1ccc(Cl)cc1	4.55% [at 25.6 µM]	
NC(N)=[N+]1CCc2ccccc2C1	-16.2%	
O=C(O)/C=C1\NC(=O)c2ccccc21	18.6%	
COc1cccc(N(CC(=O)Nc2cccc(C(C)=O)c2)S(C)(=O)=O)c1		0.141 µM (active)
COc1ccc(NC(=O)N2CCC3(CC2)CCN(C(=O)c2csnn2)CC3)cc1	3.56%	
Cc1cc(C)c(NC(=O)C(C)Sc2nnc(-c3ccco3)n2-c2ccccc2)c(C)c1 (centres undefined)	-4.41%	
Cc1cccc(C(=O)Nc2nnc(-c3ccc(C(C)(C)C)cc3)s2)c1	7.99%	
COc1ncc2nc(C)c(=O)n(CCC#N)c2n1	6.73%	
COc1ccc(/C=N/n2cnc3c([nH]c4ccc(Br)cc43)c2=O)cc1CN1CCOCC1	-11.5%	
Cc1nc2cnc(Oc3cccc(Cl)c3)nc2n(C[C@H]2CCCO2)c1=O	4.36%	
O=C(NC(=S)Nc1ccc(Oc2ccc(Cl)cc2)cc1)c1ccccc1	-13.6%	
